# Among all 330,000 compounds or so, about 4,400 (1.3%) were called active.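 How the source made its calls: active means growth inhibition of the mutant yeast at or above 50%; inactive means the rest.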 The entries come from a sample that favours actives as a whole.
# Test: growth inhibitors of tim23-1 mutant yeast, primary screen, luminescence, uHTS (AID 463212);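 further: temperature-sensitive mutant grown at 25 °C; plate controls were DMSO-treated mutant yeast for no effect and medium wells lacking yeast for full effect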
# Details: S. cerevisiae tim23-1 growth, BacTiter-Glo luminescence, 24 h; at 20 µM; hits give high values
row,SMILES,inhibition
1,Cc1noc(C)c1-c1ccc2ncnc(NC(C)c3ccco3)c2c1 (stereo not given),5.06% (inactive)
2,Cc1ccc(C(=O)N/C(=C\c2ccco2)C(=O)NC2CCS(=O)(=O)C2)cc1 (stereo not given),24.1% (inactive)
3,CCOc1ccccc1Oc1cn[nH]c1-c1ccc(OC)cc1O,-69.3% (inactive)
4,CC1CCN(C2=NC(=O)/C(=C/c3ccc(O)cc3)S2)CC1,31.9% (inactive)
5,C/C(=N\NC(=S)NCc1ccccc1)c1ccc(Cl)cc1,56% (active)
6,Cc1cc(=O)cc(C)n1-c1ccc(Cl)c(Cl)c1,1.14% (inactive)
7,O=C(O)Cn1c(Cc2ccccc2)nc2ccccc21,-1.32% (inactive)
8,Fc1ccccc1COc1ccccc1CNCc1ccncc1,3.21% (inactive)
9,O=C(COC(=O)c1ccc(O)cc1O)c1ccc2c(c1)OCCO2,59% (active)
10,COc1cc(OC)c(NS(=O)(=O)c2cn(C)cn2)cc1Cl,-16.4% (inactive)
11,CC(=O)NC(=S)Nc1ccc(NC(=O)c2cccnc2)cc1,16.1% (inactive)
12,COc1ccc(N=Nc2c(-c3ccc(OC)cc3)[nH]oc2=O)cc1,2.46% (inactive)
13,O=C(c1cc2ccccc2o1)N1CCN(Cc2ccccc2)CC1,12.6% (inactive)
14,CC1CCN(C(=S)c2ccc(-c3ccc(Cl)cc3Cl)o2)CC1,17.6% (inactive)
15,CCOCCCNC(=O)Cc1cc(=O)[nH]c(=O)[nH]1,-8.09% (inactive)
16,O=C1N[C@@H](Cc2ccccc2)C(=O)N2[C@H]1C[C@]1(Br)c3ccccc3N(S(=O)(=O)c3ccccc3)[C@H]21,5.8% (inactive)
17,COc1cc2c(cc1OC)C(/C=C/c1ccco1)=NCC2,-9.38% (inactive)
18,Cc1c(Cl)cccc1NC(=O)CSc1ccc(-c2cccnc2)nn1,2.22% (inactive)
19,CCCc1[nH]nc2c1C(c1ccc(OC(=O)c3ccco3)cc1)C(C#N)=C(N)O2 (stereo not given),-11.4% (inactive)
20,S=C(NNC(=S)NC1CC2C=CC1C2)NC1CC2C=CC1C2 (stereo not given),6.32% (inactive)
21,CCn1cc(C(=O)NC2CCCCCC2)c(=O)c2cc(S(=O)(=O)N3CCCCC3)ccc21,12.1% (inactive)
22,Cc1nn(Cc2ccc(Cl)c(Cl)c2)c(C)c1NC(=O)c1cc(C2CC2)on1,56.6% (active)
23,O=C(Nc1ccncc1)c1ccc(Cl)c([N+](=O)[O-])c1,-42.5% (inactive)
24,COc1ccc2c(c1)C(=C(C#N)C#N)C(=O)N2CCc1ccccc1,70.8% (active)

row,SMILES,inhibition
1,Cc1ccoc1C(=O)Nc1cccc(Oc2ccccc2)c1,77.9% (active)
2,N#Cc1ccc(C(c2ccc(C#N)cc2)n2cncn2)cc1,9.59% (inactive)
3,CCOc1cc(-c2nc3cc(C)ccn3c2NCC2CCCO2)ccc1O (stereo not given),18.9% (inactive)
4,CCCCCNC(=O)C1c2ccccc2Oc2ccccc21,18.6% (inactive)
5,CCCc1nc2c(c(=O)c3ccccc3n2C)c(=O)n1C1CCCCCC1,59.8% (active)
6,Cc1cccc(NC(=O)c2ccc([N+](=O)[O-])o2)c1,7.53% (inactive)
7,Cc1ccc2nc(N3CCN(C(=O)c4ccco4)CC3)sc2c1,26.4% (inactive)
8,O=C1NC(Nc2nc3ccccc3s2)(C(F)(F)F)C(=O)N1C1CCCCC1 (stereo not given),58.9% (active)
9,COc1cc(NS(=O)(=O)c2ccc(N/C=C(\C=O)c3nc4cc(Cl)ccc4o3)cc2)nc(OC)n1,15.4% (inactive)
10,CNC(=O)c1nnc(Cc2ccc(Cl)cc2)o1,13.1% (inactive)
11,Cn1c2ccccc2c2c(C(=O)N3CCN(c4ccc(F)cc4)CC3)cn(C3CCCC3)c(=O)c21,31.3% (inactive)
12,CC(C)CNC(=O)COC(=O)c1ccccc1OCC(=O)Nc1ccc(Br)cc1,-11.3% (inactive)
13,CSc1ncnc2sc(C)c(C)c12,-2.76% (inactive)
14,Nn1c(SCC(=O)NC2CCCc3ccccc32)nnc1C1CC1 (stereo not given),2.69% (inactive)
15,O=C(NC1(C(F)(F)F)NC(=O)N(C2CCCCC2)C1=O)c1ccco1 (stereo not given),14.4% (inactive)
16,Cc1ccc(-c2cc(C(=O)N3CCc4ccccc4C3)no2)cc1,15.5% (inactive)
17,O=C(COC(=O)/C(=C/c1cccs1)c1cccs1)NCc1ccccc1Cl,24% (inactive)
18,COC(=O)CNS(=O)(=O)c1ccc(Cc2ccc(S(=O)(=O)NCC(=O)OC)cc2)cc1,31.2% (inactive)
19,O=C(CCS(=O)(=O)Cc1ccccc1F)NCCCN1CCCCC1,-8.7% (inactive)
20,CC[C@@H]1Cc2cc(O)ccc2C2=C1c1ccc(O)cc1C[C@H]2CC,-6.54% (inactive)
21,CCc1ccccc1NC(=O)CN(c1ccc(OC)cc1OC)S(=O)(=O)c1ccccc1[N+](=O)[O-],50.4% (active)
22,S=C(Nc1ccc(Br)cc1)NC1CCN(Cc2ccccc2)CC1,3.13% (inactive)
23,CC(C)(C)OC(=O)CNC(=O)c1[nH]cnc1C(=O)N[C@@H](CCCCN)C(=O)OC(C)(C)C,-2.18% (inactive)
24,Cc1cccc(-c2nc3ccc(C(=O)NCCN4CCN(C)CC4)cc3nc2-c2cccc(C)c2)c1,25.1% (inactive)

row,SMILES,inhibition
1,CCN(CC)S(=O)(=O)c1ccc(CNC(=O)CN2C(=O)NC3(CCc4ccccc43)C2=O)cc1 (stereo not given),9.27% (inactive)
2,CC(=O)N1N=C(c2ccncc2)OC1(Cc1ccccc1)Cc1ccccc1,52.9% (active)
3,CCn1ncc(Br)c1C(=O)Nc1cc(C)ccc1F,38.3% (inactive)
4,O=C1OCCN1C(=O)[C@H]1[C@H](c2ccccc2)C(c2ccc(F)cc2)=NN1c1ccccc1,49.4% (inactive)
5,Cc1ccc(NC(=O)c2cc(-c3ccccc3O)n[nH]2)cc1C,-2.65% (inactive)
6,CCC(C)n1c(-c2cc(OC)c(OC)c(OC)c2)nc2nc3ccccc3nc21 (stereo not given),19.1% (inactive)
7,Cc1cc(C(=O)COc2ccccc2Cl)c(C)n1C1CC1,38.7% (inactive)
8,CC1CCC(NC(=O)C2c3ccccc3C(=O)N2Cc2ccc3c(c2)OCO3)CC1 (stereo not given),9.09% (inactive)
9,CC(Oc1ccc2c(-c3ccccc3)cc(=O)oc2c1)C(=O)NC(Cc1c[nH]c2ccccc12)C(=O)O (stereo not given),21% (inactive)
10,CCC(C)c1ccc(NC(=O)COC(=O)C2CCCC2)cc1 (stereo not given),56.9% (active)
11,CCCc1nnc(SCC(=O)N2C(C)CCCC2C)n1CC (stereo not given),1.57% (inactive)
12,C=CCOc1ccc(/C=C2/C(=O)ON=C2C)cc1OCC,22.6% (inactive)
13,O=C(Nc1ccccc1)/C(=C\c1ccco1)NC(=O)c1ccco1,17% (inactive)
14,O=C(CC1CCCCC1)NCc1ccccc1,14.8% (inactive)
15,CCOC(=O)N1CCN(CC(=O)n2c(C)c(C)c3ccccc32)CC1,30.5% (inactive)
16,Oc1c(Cl)cc(Cl)c(Cl)c1Cc1c(O)c(Cl)cc(Cl)c1Cl,94.9% (active)
17,CC1CCC2(CC1)NC(=O)N(Cc1nnc(-c3cccs3)o1)C2=O (stereo not given),8.03% (inactive)
18,COc1ccc(N2C(=O)CC(Sc3n[nH]c(-c4ccc(C)cc4)n3)C2=O)cc1 (stereo not given),28.8% (inactive)
19,Cc1ccc(OC(=O)c2c(C)nn(-c3ccccc3)c2C)cc1,23% (inactive)
20,COc1cccc(NC(=O)COC(=O)CCOc2ccccc2OC)c1,8.9% (inactive)
21,Cc1csc(NC(=S)Nc2cccc(Cl)c2)n1,48.7% (inactive)
22,CCn1c(SCC(=O)Nc2cc(C)ccc2C)nnc1-c1cnccn1,5.06% (inactive)
23,O=C(NC(=S)Nc1ccccc1N1CCCCC1)c1ccc(F)cc1,32.5% (inactive)
24,O=C(N/N=C\c1cc(Br)c(Br)o1)C1COc2ccccc2O1 (stereo not given),50.2% (active)

row,SMILES,inhibition
1,Oc1ccc(C2Nc3cccc4cccc(c34)N2)cc1,23.4% (inactive)
2,Cc1cccc(C)c1N1C(=O)CN(Cc2ccccc2)C1=S,54.6% (active)
3,N/C(=N\OC(=O)CCc1ccccc1)c1ccc(Cl)cc1,73.6% (active)
4,CCCNc1ncnc2sc(C)c(C)c12,58.6% (active)
5,CC(C)(C)c1ccc(C(=O)N2CCC(C(=O)N3CCCCC3)CC2)cc1,13.5% (inactive)
6,COC(=O)N/N=C/c1ccc(-c2ccc(Cl)c(Cl)c2)o1,54.7% (active)
7,COc1cccc(-c2sc3ccc(OC)cc3c2-c2ccc(OCCN3CCCCC3)cc2)c1,58.8% (active)
8,Cc1cccc(N2CCN(C(=O)c3cc4c(=O)[nH]c5ccccc5c4n3C)CC2)c1C,13% (inactive)
9,CN1CCN(C(=O)c2ccc(-c3ccc(Br)cc3)o2)CC1,4.87% (inactive)
10,O=C(Cc1ccccc1)N1N=C(c2ccncc2)CC1(O)C(F)(F)F (stereo not given),9.71% (inactive)
11,COc1cc(NC(=O)c2ccc3c(c2)OCO3)ccc1NC(=O)c1cccs1,-5.22% (inactive)
12,CCC(=O)Nc1ccc(C(=O)CSc2nnc(CNc3ccc(Cl)cc3)o2)cc1OC,-7.17% (inactive)
13,Clc1ncn(CCOc2ccccc2)c1Cl,-4.79% (inactive)
14,CCCOc1ccc(CN(CCO)CCO)cc1C(=O)OC,1.64% (inactive)
15,COc1ccc(-c2onc(C)c2-c2ccc3c(c2)OCCO3)c(O)c1,28.1% (inactive)
16,N/C(=N\OC(=O)Nc1ccc(Cl)c(Cl)c1)c1ncc(C(F)(F)F)cc1Cl,73.9% (active)
17,C=CCn1nc(-c2ccccc2)c2c(C)onc2c1=O,6.39% (inactive)
18,CCC1(CC)NC(=O)N(Cc2nc3ccccc3s2)C1=O,21.9% (inactive)
19,CC(=O)NC1CCN(CC(=O)Nc2nccs2)CC1,8.15% (inactive)
20,COCCn1c(C)cc(C(=O)CN2c3cccc4cccc(c34)S2(=O)=O)c1C,5.11% (inactive)
21,NC(=NC(=O)c1ccccc1)C1=C(O)CCC1=O,15.3% (inactive)
22,CC(C)(C)c1ccc(OC2=CS(=O)(=O)c3ccccc32)cc1,20.4% (inactive)
23,O=C1CC(Sc2ncn[nH]2)C(=O)N1c1ccccc1 (stereo not given),51% (active)
